Reference: PubChem BioAssay (NCI)
Compounds without any hit were thinned out: in the full panel of roughly 83,000, 20% have a hit.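 Plates (96-well) were seeded with cells, treated with compound at one concentration, and incubated for 48 hours before percent growth was determined.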 Activity calls are given as the source filed them. Rule for the calls: active = growth percent below 10; inactive = the rest.

Legend:
Test in all cases: NCI-60 one-dose screen, 48 h (100 = growth as untreated, 0 = no growth, -100 = all killed)
Details in all cases: 10 µM unless noted
EKVX NSCLC = tested on: EKVX NSCLC
SN12C renal = tested on: SN12C renal
UO-31 renal = tested on: UO-31 renal
TK-10 renal = tested on: TK-10 renal
ACHN renal = tested on: ACHN renal
A498 renal = tested on: A498 renal
CCRF-CEM leukemia = tested on: CCRF-CEM leukemia
MOLT-4 leukemia = tested on: MOLT-4 leukemia
SR leukemia = tested on: SR leukemia

Measured: growth

C=C1C(=O)O[C@H]2[C@H]1CC/C(COC(=O)c1cc3ccccc3o1)=C\CC[C@@]1(C)O[C@@H]21
inactive: TK-10 renal 39.2% | A498 renal 103%
active: EKVX NSCLC -26.4% | SN12C renal -1.94% | UO-31 renal 3.76% | ACHN renal 7.04% | CCRF-CEM leukemia 1.96% | MOLT-4 leukemia -9.79% | SR leukemia -1.95%

Nc1ccccc1NS(=O)(=O)c1ccc(Cl)cc1
inactive: EKVX NSCLC 98.4% | SN12C renal 103% | UO-31 renal 83.9% | TK-10 renal 90.8% | ACHN renal 94.8% | A498 renal 81.5% | CCRF-CEM leukemia 96.6% | MOLT-4 leukemia 97.1% | SR leukemia 89.6%

COc1ccc(Nc2nc(SCC(C)C)nc(-c3ccc(F)cc3)c2C#N)cc1
inactive: EKVX NSCLC 69.4% | SN12C renal 85.9% | UO-31 renal 68.9% | TK-10 renal 92.1% | ACHN renal 72% | A498 renal 30.7% | CCRF-CEM leukemia 33.3% | MOLT-4 leukemia 57.2% | SR leukemia 20.1%

O=C(NCc1ccccc1)c1ccc2c(c1)NC(=O)[C@@H]1CCCN21
inactive: EKVX NSCLC 101% | SN12C renal 105% | UO-31 renal 90.9% | TK-10 renal 93.8% | ACHN renal 98.7% | A498 renal 70.3% | CCRF-CEM leukemia 116% | MOLT-4 leukemia 113% | SR leukemia 106%

CCCCCCN1C(=O)CN=C1Nc1ccc2cc3ccc(NC4=NCC(=O)N4CCCCCC)cc3nc2c1
inactive: EKVX NSCLC 56.9% | SN12C renal 26.7% | UO-31 renal 51.7% | TK-10 renal 75.9% | ACHN renal 67.6% | A498 renal 104% | CCRF-CEM leukemia 12%
active: MOLT-4 leukemia 9.83% | SR leukemia 0.413%

COc1cc(-c2nn(-c3ccc(Br)cc3)cc2CO)ccc1O
inactive: EKVX NSCLC 92.5% | SN12C renal 97.1% | UO-31 renal 59.9% | TK-10 renal 110% | ACHN renal 100% | A498 renal 77.2% | CCRF-CEM leukemia 54.9% | MOLT-4 leukemia 57.1% | SR leukemia 65.4%

COc1ccc(-c2cn(-c3ccc(Cl)cc3)c(=S)[nH]2)cc1OC
inactive: EKVX NSCLC 74.7% | SN12C renal 74.3% | UO-31 renal 85.4% | TK-10 renal 72.8% | ACHN renal 67% | A498 renal 94.4% | CCRF-CEM leukemia 84.4% | MOLT-4 leukemia 77.8% | SR leukemia 22.3%

N#Cc1c(-c2ccc(F)cc2)nc(N/N=C/c2c[nH]c3ccccc23)nc1N1CCOCC1
inactive: EKVX NSCLC 56.1% | SN12C renal 82.2% | UO-31 renal 34.5% | TK-10 renal 89.9% | ACHN renal 43.4% | A498 renal 25.6% | MOLT-4 leukemia 22%
active: SR leukemia 6.49%
